Results from PubChem BioAssay AID2360 (The Scripps Research Institute Molecular Screening Center, 2010).
The campaign covered roughly 1,900 compounds. About 85 (4%) were called active.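 How the source made its calls: active means mean PP5 inhibition over triplicate wells above about 9.5% taken from the earlier PP1 screen (limit read from the data); inactive means the rest.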 This excerpt belongs to a sample that is enriched for actives.

What follows are compounds tested against Serine/threonine-protein phosphatase 5 (Homo sapiens) (UniProt P53041) (assay: PP5 phosphatase inhibition by PP1 hits, confirmation, counter-screen for PP1 inhibitor project, biochemical, fluorescence, triplicate (AID 2360)). Conditions: purified PP5c, OMFP fluorescence; at 6.7 µM; hits give high values.
Serine/threonine-protein phosphatase 5 (Homo sapiens), sequence (P53041 whole entry, looked up): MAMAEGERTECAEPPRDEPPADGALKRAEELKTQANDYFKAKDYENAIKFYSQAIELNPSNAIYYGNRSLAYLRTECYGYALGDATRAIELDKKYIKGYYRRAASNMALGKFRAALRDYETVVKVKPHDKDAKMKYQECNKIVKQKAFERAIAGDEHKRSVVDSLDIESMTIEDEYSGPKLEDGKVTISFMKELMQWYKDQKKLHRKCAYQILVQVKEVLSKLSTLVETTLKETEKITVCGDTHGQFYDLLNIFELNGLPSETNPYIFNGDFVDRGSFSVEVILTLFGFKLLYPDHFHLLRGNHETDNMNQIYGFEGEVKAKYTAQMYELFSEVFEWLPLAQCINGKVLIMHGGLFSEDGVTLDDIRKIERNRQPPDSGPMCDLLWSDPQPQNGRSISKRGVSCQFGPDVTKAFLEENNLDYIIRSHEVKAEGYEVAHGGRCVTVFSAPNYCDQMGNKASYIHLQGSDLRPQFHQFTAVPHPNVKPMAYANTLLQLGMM

SMILES | inhibition
O=C(O)c1ccccc1NC(=O)C1C2CCC(O2)C1C(=O)O (stereo not drawn) | 17.6% (active)
CCOP(=O)(OCC)C(O)c1ccc(OC)cc1OC (stereo not drawn) | -3.76% (inactive)
O=c1[nH]c(CN2CC=C(c3ccccc3)CC2)nc2scc(-c3cccs3)c12 | -3.01% (inactive)
